About 2,000 (36%) of roughly 5,500 compounds were called active. Another 18% or so got no clear call; they are omitted. Rule as the data show it: active = normalized growth mostly below about 0.91 (no sharp cut-off); inconclusive = no clear call, values can overlap the other calls; inactive = mostly above about 0.92. This is one part of the list.
Test: chemical genetic growth profiling, strain panel (AID 1159580);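 also: tested at 20 µM; growth read once vehicle control cultures reached saturation at 30 °C; 1 = growth at the plate median or of vehicle wells; lower values mean less growth of the strain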
Conditions: growth OD
[1] = S. cerevisiae deletion strains, locus YGR078C, strain PAC10, hits give low values
[2] = S. cerevisiae deletion strains, locus YJR075W, strain HOC1, hits give low values
[3] = S. cerevisiae deletion strains, locus YMR307W, strain GAS1, hits give low values
[4] = S. cerevisiae deletion strains, locus YNL153C, strain GIM3, hits give low values
[5] = S. cerevisiae deletion strains, locus YNL322C, strain KRE1, hits give low values
[6] = S. cerevisiae deletion strains, locus YPL241C, strain CIN2, hits give low values

Measured: normalized growth

CC(C)(Sc1ccc(CCN(CCCCC2CCCCC2)C(=O)NC2CCCCC2)cc1)C(=O)O
inactive: S. cerevisiae deletion strains, locus YAL040C, strain CLN3, hits give low values 1.06 | S. cerevisiae deletion strains, locus YCL061C, strain MRC1 (second series), hits give low values 0.994 | S. cerevisiae deletion strains, locus YDR363W, strain ESC2, hits give low values 1.01 | S. cerevisiae deletion strains, locus YER002W, strain NOP16, hits give low values 1.01 | [1] 1.03 | [2] 1.01 | [3] 0.994 | [4] 0.986 | S. cerevisiae deletion strains, locus YNL175C, strain NOP13, hits give low values 1.01 | S. cerevisiae deletion strains, locus YNL197C, strain WHI3, hits give low values 1.02 | S. cerevisiae deletion strains, locus YNL224C, strain SQS1, hits give low values 1 | [5] 0.994 | S. cerevisiae deletion strains, locus YOR083W, strain WHI5 (second series), hits give low values 0.98 | [6] 1

CC(C)(C)S(=O)(=O)/C(C#N)=C/c1ccc(F)cc1F
inactive: S. cerevisiae deletion strains, locus YAL013W, strain DEP1, hits give low values 0.995 | S. cerevisiae deletion strains, locus YBR229C, strain ROT2, hits give low values 0.999 | S. cerevisiae deletion strains, locus YDL101C, strain DUN1, hits give low values 1 | S. cerevisiae deletion strains, locus YDL134C, strain PPH21, hits give low values 1.01 | S. cerevisiae deletion strains, locus YDR150W, strain NUM1, hits give low values 0.947 | S. cerevisiae deletion strains, locus YEL061C, strain CIN8, hits give low values 1.02 | [1] 0.999 | S. cerevisiae deletion strains, locus YHR030C, strain SLT2, hits give low values 1.08 | S. cerevisiae deletion strains, locus YHR087W, strain rtc3, hits give low values 1.01 | S. cerevisiae deletion strains, locus YJL187C, strain SWE1, hits give low values 1 | S. cerevisiae deletion strains, locus YJR043C, strain POL32, hits give low values 1.01 | [2] 0.987 | S. cerevisiae deletion strains, locus YKL190W, strain CNB1, hits give low values 1.02 | S. cerevisiae deletion strains, locus YLR039C, strain RIC1, hits give low values 0.962 | S. cerevisiae deletion strains, locus YLR058C, strain SHM2 (second series), hits give low values 0.987 | S. cerevisiae deletion strains, locus YLR085C, strain ARP6, hits give low values 1.06 | S. cerevisiae deletion strains, locus YLR262C, strain YPT6, hits give low values 0.954 | S. cerevisiae deletion strains, locus YML094W, strain GIM5, hits give low values 1.03 | S. cerevisiae deletion strains, locus YMR219W, strain ESC1, hits give low values 0.989 | S. cerevisiae deletion strains, locus YMR263W, strain SAP30, hits give low values 0.977 | [3] 1.01 | S. cerevisiae deletion strains, locus YNL128W, strain TEP1, hits give low values 1.01 | [4] 1.01 | S. cerevisiae deletion strains, locus YNL298W, strain CLA4 (second series), hits give low values 1.03 | [5] 0.994 | S. cerevisiae deletion strains, locus YNR030W, strain Alg12, hits give low values 1.01 | S. cerevisiae deletion strains, locus YPL055C, strain LGE1, hits give low values 0.919 | [6] 1.03 | S. cerevisiae deletion strains, locus YPR135W, strain CTF4, hits give low values 1.05 | S. cerevisiae strains, strain wild type, hits give low values 1.03

From PubChem BioAssay AID1159580 (chemical genetic matrix, 2015)
